Bioassay records deposited in PubChem BioAssay by National Center for Advancing Translational Sciences (NCATS).
Shown are actives, neighbours in structure and some others; about 4% of the full set was active somewhere.
Glioma ERSR ind: induces the endoplasmic reticulum stress response in human glioma cells | Potency, µM, inactives show top-dose activation, usual class: activators | U87-MG GRP78 promoter luciferase reporter, 16 h | hit rate 0.02% among 420,000 | AID 602332; active = well fitted activation curve with a large enough effect; note: potency is the fitted concentration of half-maximal effect; series mostly up to about 76 µM; % of control where 0% means no effect; nearly all actives have a fitted effect of over 35% in size
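ERSR induction read as luciferase luminescence (Bright-Glo, 10 min at room temperature) in stably transfected human U87-MG glioma cells exposed to compounds for 16 h, using GRP78 as sensor.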
D1 potentiator: enhances dopamine response at the human D1 receptor; P21728; HEK293 TREx D1 cells, calcium flux, dopamine EC20 potentiation; potentiation, % at 10 µM; hit rate 0.036% among 360,000; in the data active = potentiation above about 30%; note: 0% is about no effect
Target sequence (P21728 whole entry, looked up): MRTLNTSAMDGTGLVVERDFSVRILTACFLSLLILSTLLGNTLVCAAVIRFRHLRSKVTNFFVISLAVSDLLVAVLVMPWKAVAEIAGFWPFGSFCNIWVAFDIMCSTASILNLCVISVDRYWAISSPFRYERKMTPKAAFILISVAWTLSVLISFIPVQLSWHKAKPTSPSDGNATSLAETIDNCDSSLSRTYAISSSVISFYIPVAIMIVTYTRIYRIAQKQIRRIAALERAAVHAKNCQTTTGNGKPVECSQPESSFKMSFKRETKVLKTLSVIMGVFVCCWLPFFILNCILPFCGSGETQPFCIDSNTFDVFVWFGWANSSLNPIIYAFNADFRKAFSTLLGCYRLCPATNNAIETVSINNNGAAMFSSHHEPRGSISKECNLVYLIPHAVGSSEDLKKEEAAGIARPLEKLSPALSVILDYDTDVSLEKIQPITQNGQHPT
TRHR PAM: allosteric enhancers of human TRH receptor; P34981; TRHR cells, fluo-8 calcium fluorescence, EC20 TRH enhancement; enhancement, % at 2 µM; hit rate 0.66% among 360,000; in the data active = enhancement above about 30%; note: 0% is about no effect
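Enhancer read-out: after compound pinning and an initial kinetic agonist-mode read, an EC20 of TRH (10 nM final) was injected and fluo-8 calcium signal (Ex 480/Em 530) followed at 1 s/cycle for 100 cycles in TRHR-expressing cells.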
D1 agonist: human D1 receptor agonism | HEK293 T-REx D1 cells, calcium flux, agonist mode | P21728 | activation, % at 2 µM | AID 504660 | hit rate 1% among 360,000; note: 0% is about no effect
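Tetracycline-induced HEK293 TREx D1 cells, force-coupled to calcium signalling, were dye-loaded with a no-wash calcium kit. Compound was pin-added after a 10 s baseline. Fluorescence was read kinetically at 1 cycle/s for 180 s, with calcium rises flagged as agonism.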
D1 antag: antagonists of human D1 dopamine receptor; HEK293 TREx D1 cells, calcium flux, dopamine EC80; active compounds read low; activity change, negative = inhibition, % at 10 µM; hit rate 3.2% among 360,000; in the data active = activity change below about -30%; note: % is set by controls: 0 for no effect and ±100 for the full control effect
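Using tetracycline-induced force-coupled D1 Hek293 cells and a calcium dye, signals were followed for 180 s after compound, then for 180 s after EC80 dopamine, to detect inhibitors.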
TRHR agonist: activates the human TRH receptor; AID 493084; hit rate 0.18% among 360,000; TRHR cells, calcium flux fluo-8, FDSS agonist mode; activation, % at 2 µM; note: 0% is about no effect
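TRHR-expressing cells, plated overnight in medium with 10% serum, were loaded with fluo-8 calcium dye at room temperature. After a 10 s baseline, library compound was pin-added and calcium release was recorded kinetically (ex 480/em 530) as agonist response.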
* hit, by the source's call; . = no result given. Cut-off read from the data, not from the text of the source, unless noted: active = activation above about 30%; inactive = the rest.

SMILES	Glioma ERSR ind	D1 potentiator	TRHR PAM	D1 agonist	D1 antag	TRHR agonist
CC(Oc1ccc(Cl)cc1Cl)c1ccnc(N)n1 (configuration not stated)	-3%	8	-6	2	-2	-1
CCC(=O)Nc1sc2c(c1C(=O)Nc1cccc(C)c1)CCCC2	-2%	-3	-1	0	-5	0
COc1ccc(CNc2ncc(-c3ccc(F)cc3)n2C)cc1OC	-3%	-10	25	3	-41*	1
COc1ccc([C@H]2CC(=O)C=C(c3ccccc3OC)C2)cc1OC	-3%	-6	-7	1	-46*	0
Fc1ccc(Nc2nc(-c3ccncc3)cs2)cc1	2%	-11	5	1	-52*	0
O=S(=O)(Nc1cc(Cl)ccc1-n1cncn1)c1cc(Br)ccc1Br	-2%	-10	-5	21	-33*	1
COc1cc(NC(=O)c2ccno2)cc(C(=O)Nc2cccc(C(F)(F)F)c2)c1	-1%	-2	4	20	-21	0
CCn1cc(Cl)c(C(=O)Nc2ccc3c(c2)OCCO3)n1	-6%	-2	38*	2	2	0
CCCS(=O)(=O)N1CCCC(C(=O)Oc2ccccc2Cl)C1 (configuration not stated)	-1%	-8	-4	0	29	0
COc1ccccc1CN1CCC2(CCNCC2)CC1	-2%	.	.	.	.	.
Cc1ccc(C(=O)c2cn[nH]c2-c2cc(Cl)ccc2O)cc1	-1%	-4	3	58*	-19	0
O=C(Cc1ccccc1)Nc1sc2c(c1C(=O)Nc1ccc(Cl)cc1)CCCC2	-3%	6	1	6	28	1
CC(C)Cc1ccc(C(C)C(=O)Nc2ccccc2O)cc1 (configuration not stated)	9%	-17	-6	65*	-26	10
CC(C)c1ccc(NC(=O)COc2ccccc2)cc1	2%	-2	4	1	-6	0
CCOC(=O)c1cnc2c(ccc3ccccc32)c1NCCO	-1%	-3	0	1	-19	0
Cc1nc(C)c(-c2csc(Nc3ccc(F)cc3)n2)s1	1%	-6	2	0	-38*	1
CCOC(=O)C1=C(O)C(=O)N(c2ccc(S(N)(=O)=O)cc2)C1c1ccc(Cl)cc1 (configuration not stated)	-3%	0	-2	0	-38*	-1
CC(C)CCNc1ncnc2c1cnn2-c1cccc(Cl)c1	5%	-1	-2	-1	-18	0
CCC(=O)NC(c1ccc([N+](=O)[O-])cc1)c1c(O)ccc2ccccc12 (configuration not stated)	-3%	0	3	13	-37*	0
O=C1CCC/C1=C\Nc1ccc(Cl)c([N+](=O)[O-])c1	2%	-2	0	9	-40*	0
Cc1cccc(C(=O)NCC(=O)N2CCN(S(=O)(=O)/C=C/c3ccccc3)CC2)c1	-3%	-4	-1	0	-43*	-1
CC(C)Cn1c(-c2ccco2)n[nH]c1=S	-4%	-2	35*	2	4	0
Cc1ccc(CS(=O)(=O)Cc2ccc(C(=O)NCc3cccnc3)o2)cc1	-4%	-1	-2	0	-33*	0
CCN1C/C(=C/c2ccc(N3CCOCC3)cc2)C(=O)/C(=C/c2ccc(N3CCOCC3)cc2)C1	-4%	-6	4	88*	5	28
CCOC(=O)c1c(C)oc2nc(C)nc(NCc3ccccc3OC)c12	-1%	-5	-12	2	-37*	0
SMILES	Glioma ERSR ind	D1 potentiator	TRHR PAM	D1 agonist	D1 antag	TRHR agonist
O=C(COC(=O)c1cccc(S(=O)(=O)N2CCN(c3ccc(F)cc3)CC2)c1)NCC1CCCO1 (configuration not stated)	-4%	-8	7	8	-5	0
COc1ccccc1NC(=O)C(=O)NCC1CCCN1S(=O)(=O)c1cccs1 (configuration not stated)	6%	-5	1	5	-14	0
COc1ccc(-c2cc(C(=O)N3CCCC3)c3ccccc3n2)cc1OC	-2%	-4	-3	0	-21	0
CC(C)c1nnc(NC(=O)Cc2cccs2)s1	0%	-5	-5	0	8	-2
O=C(COC(=O)c1cc(Cl)nc(Cl)c1)NCCc1ccc(F)cc1	-3%	.	.	.	.	.
CCN(CCN(C)C)C(=O)C1CCN(S(=O)(=O)c2c(C)noc2/C=C/c2ccccc2F)CC1	-10%	-7	-2	28	-37*	2
COc1ccc(CCC(=O)NNC(=O)c2ccc(F)cc2)cc1	-5%	-4	8	1	-30*	0
COc1cccc(-c2nnc(NC(=O)c3cccc(F)c3)o2)c1	-3%	-5	33*	2	11	0
Cc1ccc(NC(=O)Cc2cccs2)cc1Cl	3%	1	-7	-1	-12	-1
Cc1ccc(C23CC4CC(CC(CN)(C4)C2)C3)cc1	-2%	-6	0	42*	22	11
COc1ccc([C@H]2N[C@]3(CCCN(Cc4ccc(F)cc4)C3=O)[C@H]3C(=O)N(Cc4ccccc4)C(=O)[C@@H]23)cc1	-6%	.	.	.	.	.
CCc1ccc(/C=C2\Oc3c(ccc(O)c3CN3CCN(CCO)CC3)C2=O)cc1	-1%	3	5	64*	0	16
COc1ccc(-c2noc(N3CCC(C(=O)NCc4ccc(Cl)cc4)CC3)n2)cc1	-2%	-11	-4	15	-20	1
O=C(CSc1n[nH]c(-c2ccccc2)n1)N1CCN(c2ccccc2F)CC1	-7%	1	-3	0	-2	-1
COc1ccc(C(NC(=O)c2ccc(F)cc2)c2ccccc2)cc1 (configuration not stated)	-5%	-3	6	3	-14	-1
COC(=O)c1ccc2c(c1)C(=O)/C(=C/c1ccc(O)cc1)O2	9%	-4	-6	88*	2	31*
O=[N+]([O-])c1ccc(CN2CCN(Cc3c[nH]c4ccccc34)CC2)cc1	-3%	-7	2	21	-72*	1
Cc1cc(C(F)(F)F)c2sc(N)nc2n1	9%	-6	7	2	-53*	-1
O=C(NCc1ccc2c(c1)OCO2)c1ccc(NC(=O)C2CCCO2)cc1 (configuration not stated)	-2%	2	-9	-2	-12	0
Cc1cccc(C(=O)NCCc2csc(C)n2)c1	-1%	-9	12	-1	-85*	0
Cc1cccn2c(=O)cc(COc3ccc(NC(=O)C(C)Oc4ccccc4)cc3)nc12 (configuration not stated)	-3%	-3	4	1	-49*	0
O=C(c1ccccc1F)N1CCN(c2cccc(C(F)(F)F)c2)CC1	0%	-2	0	2	7	-1
